Results taken from PubChem BioAssay (Tox21).
Inconclusive results are not listed. Unmarked numbers belong to inactive results. Calls of active or inactive are those of the source. The call rests on the fitted dose curve; in most records, active means well fitted inhibition curve with a large enough effect in the repeat runs; inconclusive means weak or mixed curves; inactive means flat fitted curve, though single readings scatter.

molecular target: Voltage-gated inwardly rectifying potassium channel KCNH2 (Homo sapiens) (UniProt Q12809); assay: Human Ether-a-go-go-Related Gene (hERG) channel small molecule antagonists: fluorescence cell-based qHTS assay (AID 1671200); details: hERG-U2OS cells, FluxOR thallium flux fluorescence; series mostly up to 76.8 µM; activity change, negative = inhibition: at the top concentration; further: nearly all actives have a fitted effect of over 50% in size
Sequence (Q12809 whole entry, looked up): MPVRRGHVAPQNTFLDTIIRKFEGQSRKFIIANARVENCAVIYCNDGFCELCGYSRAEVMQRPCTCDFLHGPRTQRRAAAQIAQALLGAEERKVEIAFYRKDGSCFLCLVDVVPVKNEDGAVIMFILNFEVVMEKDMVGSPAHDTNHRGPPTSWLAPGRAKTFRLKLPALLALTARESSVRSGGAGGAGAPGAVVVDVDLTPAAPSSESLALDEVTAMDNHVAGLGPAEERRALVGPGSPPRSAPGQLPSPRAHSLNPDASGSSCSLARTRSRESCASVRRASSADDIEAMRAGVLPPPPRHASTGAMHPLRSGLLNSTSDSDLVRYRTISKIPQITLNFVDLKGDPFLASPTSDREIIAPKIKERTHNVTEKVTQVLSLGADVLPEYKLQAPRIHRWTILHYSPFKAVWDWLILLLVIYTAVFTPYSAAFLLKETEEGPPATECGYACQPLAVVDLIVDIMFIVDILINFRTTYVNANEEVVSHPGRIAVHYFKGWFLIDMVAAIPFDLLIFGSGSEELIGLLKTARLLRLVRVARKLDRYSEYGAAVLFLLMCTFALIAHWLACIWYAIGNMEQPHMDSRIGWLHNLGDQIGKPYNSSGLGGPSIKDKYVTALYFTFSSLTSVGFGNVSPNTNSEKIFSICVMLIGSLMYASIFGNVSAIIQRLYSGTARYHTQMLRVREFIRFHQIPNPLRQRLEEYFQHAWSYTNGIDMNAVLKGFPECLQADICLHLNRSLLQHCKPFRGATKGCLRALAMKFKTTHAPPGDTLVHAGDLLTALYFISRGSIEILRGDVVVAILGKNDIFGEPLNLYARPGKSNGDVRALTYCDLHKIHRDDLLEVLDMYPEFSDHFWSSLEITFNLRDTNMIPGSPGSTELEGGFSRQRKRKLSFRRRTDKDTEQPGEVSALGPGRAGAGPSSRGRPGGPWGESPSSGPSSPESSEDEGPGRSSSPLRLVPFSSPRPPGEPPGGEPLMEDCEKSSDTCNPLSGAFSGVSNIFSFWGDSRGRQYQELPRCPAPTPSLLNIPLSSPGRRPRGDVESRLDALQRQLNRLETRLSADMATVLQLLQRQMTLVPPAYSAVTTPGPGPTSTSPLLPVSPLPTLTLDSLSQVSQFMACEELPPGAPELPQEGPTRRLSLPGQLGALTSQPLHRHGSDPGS
Excerpt: National Center for Advancing Translational Sciences [NCATS]
U.S. Environmental Protection Agency [EPA]
National Institutes of Environmental Health Sciences [NIEHS]
National Toxicology Program [NTP]
U.S. Food and Drug Administration [FDA]
Mutations in the hERG channel cause Long QT (LQT) syndrome. LQT syndrome is a cardiac disorder which can cause ventricle arrhythmia and sudden death. Additionally, compounds which block the hERG channel can cause acquired LQT syndrome. Several FDA approved drugs have been removed from the market due to their hERG blocking activity. A cell-based hERG channel inhibition assay can be used to screen chemical compounds that inhibit hERG channel. This assay measures hERG channel activity using thallium ions as surrogate ions to measure potassium into the cells.
Tox21 Assay Protocol Summary:
hERG-U2OS cells were resuspended in culture medium and dispensed into 1536-well, black wall/clear-bottom plates at 1000cells/well/3uL using a Multidrop Combi dispenser (Thermo Fisher, Waltham, MA). After plates were incubated at 37 C overnight, 3 uL of Loading Buffer provided by FluxOR II Potassium Ion Channel Assay kit (Thermo, Carlsbad, CA) was added to each well. The assay plates were then incubated at room temperature in the dark for 1h. […] After the assay plates were incubated at room temperature for 10 min, 1 uL of Stimulus Buffer provided by FluxOR II Potassium Ion Channel Assay kit was added into each well and fluorescence intensity (480nm excitation/540nm emission) was continuously measured for 2 min at 1 second intervals using a Functional Drug Screening System (FDSS) 7000EX kinetic plate reader (Hamamatsu, Japan).
On the % scale 0 is the no-effect control and ±100 the full control effect; potency means the concentration at half of the fitted maximal effect.

SMILES	activity change, negative = inhibition	Potency
O=C(Nc1ccc2c(c1)Cc1ccccc1-2)C(F)(F)F	0.967%	
CC/C=C/CCO	4.21%	
CC[C@H](NC(C)C)[C@H](O)c1ccc(O)c2[nH]c(=O)ccc12	1.63% [at 35.3 µM]	
CO[C@@H]1COCC[C@@H]1N[C@@H]1CC[C@@](C(=O)N2CCc3ncc(C(F)(F)F)cc3C2)(C(C)C)C1	-22.7%	
CC(=O)CC/C=C(\C)CC/C=C(\C)CC/C=C(\C)CCC=C(C)C	0.802% [at 35.3 µM]	
OCCOc1cccc(OCCO)c1	0.828%	
CCCCCCCCCCCCCCCCC(=O)O	5.23% [at 35.3 µM]	
O=C1c2ccccc2C(=O)c2c1ccc(O)c2O	4.28% [at 35.3 µM]	
CC1(C)C(=O)NC(=O)N1CO	-0.355%	
CCCC1CCOC(C)S1 (stereo not given)	0.147%	
CC(C)Cc1nccs1	-0.145%	
O=C(N[C@@H](Cc1ccccc1)[C@@H](O)C(=O)N1C[C@@H](O)[C@@H](O)C1)c1cc2cc(Cl)ccc2[nH]1	-11%	
CC(CCl)OC(C)CCl (stereo not given)	-3.16%	
C/C(=C\C(C)CC(C)CC(C)C)C1CC(=O)OC1=O (stereo not given)	4.42%	
C=CC(O)CCCCC (stereo not given)	7%	
CC(C)(Cc1c[nH]c2ccccc12)NCC(O)COc1ccccc1C#N (stereo not given)		8.49 µM (active)
Sc1nc(S)nc(S)n1	-1.01% [at 35.3 µM]	
COC(=O)C(C)(C)C	-14%	
CC(=O)S[C@H](C(=O)N[C@H]1Cc2ccccc2[C@H]2CCC[C@@H](C(=O)O)N2C1=O)C(C)C	-1.63%	
O=P(c1ccccc1)(c1ccccc1)c1ccccc1	-18.5%	

SMILES	activity change, negative = inhibition	Potency
COc1cc(C)c(Cc2cnc(N)nc2N)cc1OC	-1.66% [at 35.3 µM]	
CC(C)=CCC/C(C)=C/C=N/O	-14.2%	
O=C1OC(=O)C2CC=CCC12 (stereo not given)	6.76%	
CO[C@@H]1[C@@H](O[C@@H]2O[C@H](C)[C@@H](O[C@H]3C[C@@](C)(O)[C@@H](O)[C@H](C)O3)[C@H](N(C)C)[C@H]2O)[C@@H](CC=O)C[C@@H](C)[C@@H](O[C@@H]2CC[C@H](N(C)C)[C@@H](C)O2)/C=C/C=C/C[C@@H](C)OC(=O)C[C@H]1OC(C)=O	7.06% [at 35.3 µM]	
CCCCOC(=O)CC#N	-1.38%	
O=C(O)CCc1nc2ccccc2[nH]1	4.68% [at 35.3 µM]	
CCCCOC(=O)C(C)Oc1ccc(Oc2ccc(C(F)(F)F)cn2)cc1 (stereo not given)		24.5 µM (active)
CCC(=O)O[C@]1(C(=O)COC)[C@@H](C)C[C@H]2[C@@H]3CCC4=CC(=O)C=C[C@]4(C)C3(F)[C@@H](O)C[C@@]21C (stereo not given in full)	-4.37% [at 35.3 µM]	
Cc1cc(C)n(CO)n1	3.47%	
CC1(C)[C@@H]2CC[C@]3(C2)[C@@H]1C(=O)CCC3(C)C	-15.4%	
c1ccc(CN(Cc2ccccc2)Cc2ccccc2)cc1		24.5 µM (active)
CC(C)=CCC[C@H](C)CCO	1.61%	
CC(C)NC(=O)c1ccccc1N	2.01%	
N#CCCCC(C#N)CCC#N (stereo not given)	-1.79%	
O=C(O)c1ccccc1-n1cc(C(=O)O)c(=O)c2cc(Nc3c(F)cc(F)cc3Cl)c(Cl)cc21	8.75%	
CC(C)C[C@H](NC(=O)[C@H](Cc1ccccc1)NC(=O)c1cnccn1)B(O)O	-5.93% [at 35.3 µM]	
CCC[Si](OC)(OC)OC	2.34%	
CC(Cc1ccccc1)(NC(=O)CN)c1ccccc1 (stereo not given)	-4.93% [at 35.3 µM]	
NC(=O)c1ccccc1C(N)=O	1.61%	
O=C(O)c1ccncc1	4.97%	
